Assay outcomes: PubChem BioAssay, National Center for Advancing Translational Sciences (NCATS)
Compounds with a hit are over-represented: about 17% of the library has one in this group of screens.
DT40 TDP1 no CPT – qHTS for Inhibitors of human tyrosyl-DNA phosphodiesterase 1 (TDP1): qHTS in cells in absence of CPT | Potency, µM (doses to about 46.2 µM), inactives show top-dose activity change, negative = growth inhibition, hits mostly inhibitors | DT40 Tdp1-/- hTDP1 cells, no CPT, ATP luminescence, 48 h | AID 686978, 2013 | hit rate 15% among 420,000; note: % is set by controls: 0 for no effect and ±100 for the full control effect; nearly all actives have a fitted effect of over 55% in size
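Stably hTDP1-transfected Tdp1-null chicken DT40 cells were treated with library compounds minus camptothecin and grown for at least 48 hr at 37 °C, after which cellular ATP was quantified by luminescence.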
DT40 TDP1 CPT – qHTS for Inhibitors of human tyrosyl-DNA phosphodiesterase 1 (TDP1): qHTS in cells in presence of CPT; chicken DT40 Tdp1-/-;hTDP1 cells + 20 nM CPT, ATP luminescence, 48 h; Potency, µM (doses to about 46.2 µM), without a hit: at the top dose activity change, negative = growth inhibition, hits mostly inhibitors; hit rate 12% among 420,000; AID 686979, 2013; note: % is set by controls: 0 for no effect and ±100 for the full control effect; nearly all actives have a fitted effect of over 55% in size
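Cell growth measured by CellTiter-Glo luminescence after a minimum 48 h, 37 C compound exposure with 20 nM CPT in Tdp1-knockout DT40 cells stably expressing hTDP1, seeded 400/well; qHTS titration format.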
ClpP mod – qHTS Assay for Activators of ClpP | purified B. subtilis ClpP, FRET peptide cleavage, 20 min | Potency, µM (top dose mostly 57.5 µM), inactives show at the top dose activity change, negative = active | hit rate 1.9% among 340,000 | AID 651965, 2013; active = well fitted falling curve with a large enough effect; inconclusive = small, poorly fitted or top-dose-only effect; inactive = no such curve, though single readings can be large or run the other way; note: the source files actives as falling curves though it sought activators and does not explain the sign; nearly all actives have a fitted effect of over 65% in size
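FRET quenching reversal measured ClpP activation: 10 microg/mL B. subtilis ClpP at pH 8 with the FRET-FV decapeptide, read at 430 nm after 320 nm excitation. The 20-min minus 0-min signal was scaled between DMSO/no-enzyme wells and ADEP (5.8 microM final).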
TDP1 block – qHTS Assay for Inhibitors of Tyrosyl-DNA Phosphodiesterase (TDP1). hit rate 0.28% among 350,000. AID 485290, 2010. Potency, µM (titrated, usually from 130 µM), for the others: at the highest dose activity change, negative = inhibition, usual class: inhibitors. Tyrosyl-DNA phosphodiesterase 1 (Homo sapiens), Q9NUW8. recombinant TDP1, AlphaScreen DNA substrate cleavage; note: % is set by controls: 0 for no effect and ±100 for the full control effect; nearly all actives have a fitted effect of over 40% in size
Target sequence (Q9NUW8 whole entry, looked up): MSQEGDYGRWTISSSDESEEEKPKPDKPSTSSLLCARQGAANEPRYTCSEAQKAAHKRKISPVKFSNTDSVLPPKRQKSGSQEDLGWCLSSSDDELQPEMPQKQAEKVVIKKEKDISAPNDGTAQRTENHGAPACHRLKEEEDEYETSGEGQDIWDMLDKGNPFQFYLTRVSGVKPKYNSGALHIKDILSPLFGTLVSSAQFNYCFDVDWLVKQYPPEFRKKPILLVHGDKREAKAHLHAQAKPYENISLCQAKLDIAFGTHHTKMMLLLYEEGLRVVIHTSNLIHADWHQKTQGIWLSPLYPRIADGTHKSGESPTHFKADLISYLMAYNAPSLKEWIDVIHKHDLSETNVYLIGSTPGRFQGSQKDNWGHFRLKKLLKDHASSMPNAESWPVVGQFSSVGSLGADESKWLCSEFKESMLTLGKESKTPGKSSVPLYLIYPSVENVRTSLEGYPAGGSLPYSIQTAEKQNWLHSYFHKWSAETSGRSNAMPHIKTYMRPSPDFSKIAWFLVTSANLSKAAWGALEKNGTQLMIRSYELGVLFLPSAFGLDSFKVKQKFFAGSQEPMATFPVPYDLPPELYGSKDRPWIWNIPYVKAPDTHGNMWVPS
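Steps: enzyme plus compound, 15 min RT; add biotin/phosphotyrosine-FITC oligonucleotide (15 nM final), react 5 min; add donor/acceptor beads (10 ug/ml final), 10 min; read AlphaScreen. Tdp1 at 1 nM final.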
The depositor's hits bear a star; ? = inconclusive; / = no result shown; [ ] = another dose, or the depositor's remark. Unless noted, calls come from the whole dose curve; as a rule, active = well fitted curve in the direction sought with a large enough effect; inconclusive = small, poorly fitted or top-dose-only effect, or another doubt; inactive = no such curve, though single readings can be large; an effect the other way counts as inactive or inconclusive. Potency is the fitted concentration of half-maximal effect.

SMILES	DT40 TDP1 no CPT	DT40 TDP1 CPT	ClpP mod	TDP1 block
COCCn1c(-c2ccc(Cl)cc2)cnc1SCC(=O)NCCc1ccc(OC)c(OC)c1	?	21µM*	/	4%
O=C(O)c1ccc(-c2nnn(Cc3cccc(C(F)(F)F)c3)n2)cc1	-20%	-6%	1%	/
C/C(=N\NC(=S)Nc1cccc(C)c1)c1ccccc1	1.1µM*	2.8µM*	1%	12%
CC1CCc2c(sc(NC(=O)Cc3ccccc3)c2C(=O)Nc2ccc(Cl)cc2)C1 (centres undefined)	?	15µM*	-18%	1%[12.3 µM]
Cc1cccnc1C(NC(=O)C1CCN(CCCOc2ccc(F)cc2)CC1)c1ccccc1 (centres undefined)	21µM*	?	0%	/
O=C(NC1CCCCC1)C1CC(=O)N(CCc2ccc(F)cc2)C1 (centres undefined)	-1%	-5%	/	0%
NS(=O)(=O)c1ccc(CNC(=O)c2ccc(S(=O)(=O)NCc3ccco3)cc2)cc1	-8%	2%	-2%	-4%
O=C1NC[C@H](CCCCN2C[C@H](Cc3ccc(O)cc3)N(Cc3ccccc3)C(=O)C2=O)N(CC2CCCCC2)C1=O	-10%	-6%	-4%	/
COc1cc2c(cc1OC)C(COc1ccc3c(C)cc(=O)oc3c1)N(C(=O)c1ccc(Cl)cc1)CC2 (centres undefined)	?	?	-7%	0%
CCOc1cc([N+](=O)[O-])c2nc(N)sc2c1	5%	-11%	2%	/
Cc1ccc(NC(=O)CN(C)C(=O)c2ccc(Cl)c([N+](=O)[O-])c2)cc1	?	?	-1%	6%
CC1=NN(c2ccccc2)C(=O)C1=Cc1ccccc1	-6%	-17%	1%	/
CC(C)c1csc(CN2CCC(CO)(Cc3cccc(F)c3)CC2)n1	23µM*	?	-5%	5%
COC(=O)c1ccccc1-c1ccc(/C=N/NC(=O)c2cc3ccccc3o2)o1	15µM*	?	?	11%
CCOC(=O)c1c(C)[nH]c(CCC(=O)Nc2c(C)cccc2CC)c1C	16µM*	?	-3%	0%
O=C(OCCN1CCN(c2ncc(C(F)(F)F)cc2Cl)CC1)c1ccc(F)cc1	-11%	-3%	2%	5%
O=c1oc2cc(S(=O)(=O)NCCCO)ccc2c2ccc(S(=O)(=O)NCCCO)cc12	4%	0%	?	0%
CN1CCN(C(=O)Cn2c(=O)oc3cc(S(=O)(=O)NCc4ccccc4)ccc32)CC1	-26%	?	1%	-13%
Cc1cccc(/C=C\c2nc3ccccc3c(=O)[nH]2)c1	18µM*	21µM*	?	3%
C=C(C)Cn1c(SCC#N)nc2ccccc2c1=O	-20%	-5%	-5%	0%
NS(=O)(=O)c1ccc(CCNS(=O)(=O)c2ccc(Cl)nc2)cc1	19%	-14%	-1%	4%
C=C1CCN(C(C)C(=O)O)S(=O)(=O)c2ccccc21 (centres undefined)	4%	13%	-3%	-1%
COc1ccc2nc(-c3ccccc3)nc(SCC(=O)NCC3CCCO3)c2c1 (centres undefined)	?	4%	0%	0%
O=C(CSc1nccn1Cc1ccc(Cl)cc1)NC1CCCC1	-2%	-22%	1%	-1%
CCCCc1c(Cc2cccc(F)c2)ncn1CCc1ccccc1OC	13µM*	?	2%	/
SMILES	DT40 TDP1 no CPT	DT40 TDP1 CPT	ClpP mod	TDP1 block
Cc1ccc(S(=O)(=O)NC(C)C(=O)OCC(=O)N(C)c2ccccc2)cc1 (centres undefined)	0%	-3%	-1%	1%
COC(=O)CC(NS(=O)(=O)c1cccs1)c1ccc2c(c1)OCO2 (centres undefined)	18%	-5%	1%	2%
Oc1cccc2ccc(/C=C/c3ccccc3Br)nc12	5.8µM*	6.5µM*	/	/
CCn1c(=O)cc(SCC(=O)Nc2ccc(C)c(F)c2)c2ccccc21	?	?	-10%	2%
Cc1cccc(Nc2c(-c3cccs3)nc3nc(C)cc(C)n23)c1	?	26µM*	-1%	8%
CCCNC(=O)CCCN1C(=O)c2ccccc2Sc2ncccc21	9%	-20%	1%	/
Cc1cc(NC(=O)CCCN2C(=O)c3cccnc3C2=O)no1	26µM*	21µM*	-2%	7%
Cc1ccc(S(=O)(=O)N/N=C\c2ccccc2OCc2ccccc2)cc1	18µM*	?	-3%	4%
CCOC(=O)c1c(C)[nH]c(CCC(=O)Nc2ccccc2C(=O)OC)c1C	23µM*	?	-2%	3%
O=C(NC1C2CC3CC(C2)CC1C3)c1ccc2c(c1)OCO2 (centres undefined)	-12%	-2%	20µM*	/
CCOC(=O)C1CCN(C(=O)C2CCCN(S(=O)(=O)c3ccc(OCC)c(Cl)c3)C2)CC1 (centres undefined)	5.8µM*	6.5µM*	1%	-11%
CS(=O)(=O)NC(=O)CCC/C=C\C[C@H]1C(=O)C[C@@H](O)[C@@H]1/C=C/[C@@H](O)COc1ccccc1	/	/	/	13%
Cc1ccc2cc(CCNC(=O)C(C)(C)C)c(=O)[nH]c2c1	-7%	-19%	-20%	6%
CC(C)(C)Cc1c(-c2ccc(C#N)cc2)nc2c(Cl)cc(C(F)(F)F)cn12	?	18µM*	-6%	/
Cc1ccc(CN2CCSc3ccc(C(=O)N4CCN(c5ccc(Cl)cc5)CC4)cc32)cc1	21µM*	15µM*	?	4%
COc1ccc(/C=C/C(=O)c2ccc(C)c([N+](=O)[O-])c2)cc1O	13µM*	?	-3%	-3%
CCn1c(=O)c2sccc2n2c(CCCC(=O)Nc3ccc(Oc4ccccc4)cc3)nnc12	15µM*	?	-1%	8%
O=C(Nc1ccc(-c2cn3ccsc3n2)cc1)C1COc2ccccc2O1 (centres undefined)	?	21µM*	-17%	7%
Cc1cc2oc(=O)cc(Cn3ncc(Cl)c(Cl)c3=O)c2cc1Cl	3.3µM*	3.3µM*	/	3%
CCOC(=O)c1sc2nc(N3CCOCC3)c3c(c2c1N)CC(C(C)C)OC3 (centres undefined)	-13%	8.2µM*	-37%	3%
CC12CCC(=O)N1C(C(=O)Nc1cccc(S(=O)(=O)N3CCCCCC3)c1)CS2 (centres undefined)	?	-24%	28µM*	3%
COC1CCCN(Cc2nc(Cc3ccccc3F)no2)C1 (centres undefined)	2%	7%	0%	-10%
CC1CC(C)CN(S(=O)(=O)c2cc3c4c(c2)CCC(=O)N4CCC3)C1 (centres undefined)	18µM*	?	-1%	-4%
CCCC(C)(C)C(=O)N1CCC1(C)C(=O)NS(=O)(=O)c1ccc(Br)cc1 (centres undefined)	-2%	-30%	-1%	/
Cc1cc2ccccn2c1C(=O)c1cccc([N+](=O)[O-])c1	?	?	/	8%
CCC(NC(=S)NCc1ccc(F)cc1)c1ccc(C)cc1 (centres undefined)	?	?	2%	6%
